Shown are actives, neighbours in structure and some others; about 3.2% of the full set was active somewhere.
TROY signal inh: TROY signaling inhibition; inhibition, % at 10 µM; Q293 LMP1-TROYcd NF-kB luciferase reporter, 4 h; actives 0.98% (n = 360,000);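 active = compounds whose plate-normalised and pattern-corrected inhibition of the luciferase reporter signal at the single screening dose is 50% or more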
EWS-Fli inh: blocks EWS/Fli oncoprotein-driven transcription | actives 0.67% (n = 350,000) | inhibition, % at 12.6 µM | A673 NR0B1-luciferase reporter, viability-normalised | AID 651661;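 active = mean inhibition of at least 50% after viability correction, with every replicate also passing that limit; inconclusive = mean reaches 50% but only one of two replicates passes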;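 note: firefly luciferase signal divided by Alamar Blue viability fluorescence both relative to DMSO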
PAX8 reporter: lowers PAX8-driven luciferase in RMG-I cells; RMG-I TPO-luciferase reporter, SteadyGlo, 24 h; inhibition, % at 12.6 µM; actives 1.2% (n = 360,000); AID 652154;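 active = mean replicate inhibition at least 60% with every replicate also reaching 60%; inconclusive = only one of the two criteria is met; inactive = mean below 60% and not all replicates reaching 60%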;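 note: luciferase light reporting Pax8 driven TPO promoter activity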
EBV LMP1 NFkB: reduces LMP1-driven NF-kappaB luciferase signal | AID 504558 | actives 0.69% (n = 350,000) | inhibition, % at 12.5 µM | LMP1-induced NF-kappaB luciferase reporter cells, luminescence; in the data active = inhibition above about 41%; inconclusive = no clear call, values can overlap the other calls
TWEAK Fn14 block: blocks TWEAK-Fn14 interaction in a reporter cell assay; inhibition, % at 10 µM; AID 1159606; actives 2% (n = 360,000); TWEAK-stimulated Fn14 reporter cells, luciferase luminescence, 8 h; in the data active = inhibition above about 50%
LGR2 antag: inhibitors of bursicon-induced Drosophila LGR2 receptor cAMP signaling | inhibition, % at 9.99 µM | actives 0.35% (n = 380,000) | HEK293 LGR2, CRE-luciferase, bursicon-stimulated, 4 h;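 active = drop in luminescence signal, shown as inhibition above about 50% in the replicate tests, limit read from the data, passing the limit was not always enough; inconclusive = probably only some replicates passing the limit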;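 note: agonist challenge used bursicon conditioned medium at about half maximal strength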
A number is an active result; – = inactive; ? = inconclusive; · = no result shown; ! = repeats disagree.

SMILES	TROY signal inh	EWS-Fli inh	PAX8 reporter	EBV LMP1 NFkB	TWEAK Fn14 block	LGR2 antag
Cc1noc(C)c1NC(=O)Nc1ccc2c(c1)C(=O)N([C@@H](C)CO)C[C@@H](C)[C@@H](CN(C)S(=O)(=O)c1ccccc1)O2	·	–	·	·	·	–
C[C@@H]1CN([C@H](C)CO)S(=O)(=O)c2ccc(C#CC(C)(C)O)cc2O[C@@H]1CN(C)C(=O)CN(C)C	·	–	·	·	·	–
CCCc1nc(SCC(=O)NCc2ccco2)c2c(=O)n(C)c(=O)n(C)c2n1	–	–	–	66.5	–	–
C[C@H]1CN([C@@H](C)CO)S(=O)(=O)c2ccc(C3=CCCC3)cc2O[C@H]1CN(C)S(=O)(=O)c1ccc(F)cc1	·	–	·	·	·	–
CN(C)C(=O)c1cccc(-c2ccc([C@H]3[C@@H](CO)N4CCCCN(CC5CCOCC5)C[C@@H]34)cc2)c1	·	–	–	·	·	–
COc1ccc(N=C2SCC(=O)N2CCc2ccc(OC)c(OC)c2)cc1	–	–	–	–	–	·
CCCCNC(=O)O[C@@H]1C[C@H]2CCCC(=O)N3CC[C@@H](C1)[C@@H]23	–	–	–	–	–	–
O=C(O)c1cc(-c2ccc3c(c2)OCO3)nc2ccc(Cl)cc12	–	·	–	–	–	–
COc1ccc(-c2c[n+](CC(=O)c3cccs3)c3n2CCC3)cc1	–	–	–	–	–	–
COc1ccc(OC)c2c1C(=O)C(Cl)=C(Cl)C2=O	53.5	–	99.6	–	93.6	89.7
Cc1cc(Sc2nnc(/N=C/N(C)C)s2)c2ccccc2n1	–	–	85.4	69.8	81.0	55.0
C[C@@H]1CN([C@H](C)CO)C(=O)Cc2cc(NC(=O)Cc3cn(C)c4ccccc34)ccc2O[C@H]1CN(C)Cc1ccc(C(=O)Nc2ccccc2N)cc1	·	–	·	·	·	–
COc1cc(OC)cc(C(=O)Nc2cc(-c3cn4cccnc4n3)ccc2C)c1	–	–	–	–	–	–
Fc1ccc(-c2ccc(C3[C@@H]4CN(Cc5ccccc5)C[C@H]3N4)cc2)cc1 (stereo partly drawn)	·	–	74!	·	·	–
O=C(CSc1nnnn1-c1ccccc1Cl)Nc1ccc2c(c1)OCCO2	54	–	–	–	76	–
CCc1nc(N2[C@H](CO)[C@H](c3ccccc3-c3ccc(F)cc3)[C@@H]2C#N)sc1C	·	–	·	·	·	–
COc1ccccc1C#Cc1ccc([C@H]2[C@@H](C#N)N(C(=O)C3CCCCC3)[C@H]2CO)cc1	·	63.2	73.4	·	·	·
Cc1nc2c(C#N)c(C)[nH]n2c(=O)c1Cc1ccccc1	–	–	·	–	64.2	–
Cc1noc(C)c1NC(=O)N[C@H]1CC[C@H](CCNC(=O)C2CC2)O[C@H]1CO	·	–	–	·	·	–
O=S1(=O)CCC(NC(=S)SCCOc2ccccc2)C1 (stereo not drawn)	–	–	–	–	70	–
O=C(Nc1ccc(NC(=O)c2ccco2)cc1)c1ccc2c(c1)OCO2	·	·	·	–	67.6	–
COc1ccc(OCc2cc(C(=O)NC3CCOC(C)(C)C3)no2)c2ccccc12 (stereo not drawn)	–	·	–	–	61	–
O=C(c1cc(-c2ccc(Cl)cc2Cl)on1)N1CCOCC1	–	–	·	–	70.8	?
CCN(CC(=O)Nc1c(F)cccc1F)C(=O)c1ccc(N2CCCCC2)c([N+](=O)[O-])c1	–	–	–	–	–	–
C[C@H](CO)N1C[C@H](C)[C@@H](CN(C)Cc2ccc3c(c2)OCO3)Oc2ccc(NC(=O)NC3CCCCC3)cc2C1=O	·	–	–	·	·	–
CN(Cc1ccc(F)cc1)C(=O)CN1CCN(S(=O)(=O)c2ccc3c(c2)OCCCO3)CC1	–	–	–	48	–	–
C[C@@H]1CN([C@H](C)CO)S(=O)(=O)c2ccc(C#CC(C)(C)O)cc2O[C@@H]1CN(C)Cc1ccc(-c2ccccc2)cc1	·	–	·	·	·	–
O=S(=O)(c1ccc2c(c1)C(=NO)c1cc(S(=O)(=O)N3CCCCC3)ccc1-2)N1CCCCC1	–	·	109	85	–	·
C[C@@H]1CN([C@H](C)CO)C(=O)c2cc(N(C)C)ccc2O[C@H]1CN(C)C(=O)NC1CCCCC1	·	·	–	·	·	–
CC[C@@H](C)[C@H](C(CC(=O)N1CCCC1[C@@H](OC)[C@H](C)C(=O)N[C@H](Cc1ccccc1)c1nccs1)OC)N(C)C(=O)[C@H](NC(=O)[C@@H](C(C)C)N(C)C)C(C)C (stereo partly drawn)	–	–	82	–	–	–

Screens: PubChem BioAssay, several laboratories
